Consider 38 molecules from PubChem BioAssay (NCI).

The panel holds about 83,000 compounds, 20% with a hit somewhere; the sample as a whole holds those more often.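 Interpretation: 100, growth as untreated; towards 0, rising growth inhibition; 0, no net growth; 0 to -100, cell death. Compounds scoring below 10 were considered active.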 The source made the active and inactive calls.

The test system of one experiment is OVCAR-5 ovarian. In words: NCI-60 one-dose screen, 48 h (100 = growth as untreated, 0 = no growth, -100 = all killed). The settings on record: 10 µM unless noted.
`COc1ccc(/C=C\c2nc3ccccc3s2)cc1OP(=O)(O)O`: the growth was 75.4% (inactive).
Same read-out and setting: the value for `Cn1c2c(Cl)c(Cl)ccc2c2cc(N)[nH]c(=O)c21` was 66.2% (inactive); that for `O=C1Nc2c(ccc(Cl)c2Cl)/C1=C/c1ccccn1` was 85.1% (inactive).
As to `O=C(N/N=C/c1ccc(O)c(O)c1)c1sc2ccccc2c1Cl`, the growth is 100% (inactive).
On the same count and under the same terms, for `O=C1/C(=C/c2ccc(O)cc2)COc2ccc(-c3ccccc3)cc21` the value was 102% (inactive); for `Cc1cc2cc3cc(C)c(N)cc3[n+](C)c2cc1N`, 46.2% (inactive); for `c1ccc(Cn2nc3c(c2-c2ccccc2)-c2oncc2CC3)cc1`, 107% (inactive).
Same read-out and setting: for `COc1ccc(-c2cnc(N)nc2-c2ccc(OC)cc2O)cc1` the value was 102% (inactive).
The same measure, in the same setting: the value for `COc1cccc(/C=C2\COc3ccc(-c4ccccc4)cc3C2=O)c1` was 49.6% (inactive); that for `COc1cc2nc(-c3ccc(C(F)(F)F)cc3)cc(OCCN3CCC(O)CC3)c2cc1OC` was 51% (inactive).
On to `NC(=O)c1cccc(-n2ccc3cc(NC(=O)Nc4cc(C(F)(F)F)cc(C(F)(F)F)c4)ccc32)n1`, for which the growth was 72.4% (inactive).
Same read-out and setting: the value for `CN1CCN(CC#CCNC(=O)[C@]23CCC(C)(C)C[C@H]2C2=CC[C@@H]4[C@@]5(C)Cc6c([nH]c7ccccc67)C(C)(C)[C@@H]5CC[C@@]4(C)[C@]2(C)CC3)CC1` was 98.9% (inactive); that for `COc1nccnn1` was 101% (inactive).
On to `Cc1ccc(S(=O)(=O)Nc2ccc(Cl)cc2)cc1`, for which the growth was 97.3% (inactive).
On the same count and under the same terms, the value for `COc1cc2c(cc1[N+](=O)[O-])-c1ccc([N+](=O)[O-])cc1/C2=N\O` was 102% (inactive); that for `Cc1c(C2=CCCCC2)c2ccccn2c1C(=O)c1cccc(S(=O)(=O)N2CCOCC2)c1` was 106% (inactive); that for `CC(C)CN(C(=O)c1ccc(Cl)cc1)c1c(N)n(CC(C)C)c(=O)[nH]c1=O` was 88.3% (inactive).
On the same count and under the same terms, the value for `O=C1Nc2ccccc2/C1=C\c1cccc(/C=C2/C(=O)Nc3ccccc32)n1` was -69.5% (active); that for `CCN(CCNc1cc(OC)cc2cccnc12)CCc1ccccc1` was 93.9% (inactive); that for `COc1ccccc1N1CCN(C(=O)c2ccc3nc(NC(=O)c4ccc(NCCc5ccccc5)c([N+](=O)[O-])c4)sc3c2)CC1` was 93.6% (inactive).
On the same count and under the same terms, the value for `CN1CCCC1=Nc1ccccc1` was 118% (inactive); that for `COc1ccc(/C(=C\c2ccccc2)C(=O)O)cc1OC` was 87.5% (inactive); that for `NC(=S)N/N=C(/c1ccccc1)c1ccccc1N` was 94.8% (inactive).
In the case of `COc1ccc(/C=N/NC(=O)c2cccc3cc[nH]c23)cc1O`, the growth is 87.8% (inactive).
Same read-out and setting: the value for `Nc1nnc(C(=O)c2cnc3n(c2=O)CCCCC3)s1` was 104% (inactive).
As to `Nc1nnc2cc(Cl)ccc2n1`, the growth was 105% (inactive).
Same read-out and setting: for `CC1=CC2(C)/C=C(C)/C=C\CC(O)/C=C3/C=CC(=C4C(=O)OC2(CC1C)C4=O)OC3` (stereo not drawn) the value was -57.9% (active); for `CN1CCN(Cc2ccc(NC(=O)c3cncc(C#Cc4cnccc4C(F)(F)F)c3)cc2C(F)(F)F)CC1`, 67.4% (inactive); for `CC[C@@]12C=CCN3CC[C@]4(c5cc(NC(=O)COc6cc(OCC(=O)Nc7cc8c(cc7OC)N(C)[C@H]7[C@@](O)(C(=O)OC)[C@H](OC(C)=O)[C@]9(CC)C=CCN%10CC[C@]87[C@@H]%109)cc7oc(-c8ccccc8)cc(=O)c67)c(OC)cc5N(C)[C@@H]4[C@](O)(C(=O)OC)[C@H]1OC(C)=O)[C@H]32`, 30.2% (inactive).
Turning to `CC(N)C(=O)NNc1n[nH]c(=S)n1N` (stereo not drawn), the growth is 92.9% (inactive).
On the same count and under the same terms, for `Cc1ccc(-c2csc(/N=C3\C(=O)Nc4ccccc43)n2)cc1` the value was 60.8% (inactive).

The next experiment relates to OVCAR-4 ovarian. The description is as above. Conditions: 10 µM unless noted.
`COc1ccc(/C=C\c2nc3ccccc3s2)cc1OP(=O)(O)O`: the growth is 72.6% (inactive).
On the same count and under the same terms, for `Cn1c2c(Cl)c(Cl)ccc2c2cc(N)[nH]c(=O)c21` the value was 87.2% (inactive); for `O=C1Nc2c(ccc(Cl)c2Cl)/C1=C/c1ccccn1`, 76.5% (inactive).
On the same count and under the same terms, for `O=C(N/N=C/c1ccc(O)c(O)c1)c1sc2ccccc2c1Cl` the value was 92.7% (inactive); for `COc1ccccc1C(C[N+](=O)[O-])c1c(-c2ccccc2)[nH]c2cc(C)ccc12` (stereo not drawn), 81.7% (inactive); for `O=C1/C(=C/c2ccc(O)cc2)COc2ccc(-c3ccccc3)cc21`, 100% (inactive).
For `Cc1cc2cc3cc(C)c(N)cc3[n+](C)c2cc1N`, the growth was 10% (inactive).
The same measure, in the same setting: the value for `c1ccc(Cn2nc3c(c2-c2ccccc2)-c2oncc2CC3)cc1` was 87.5% (inactive); that for `COc1ccc(-c2cnc(N)nc2-c2ccc(OC)cc2O)cc1` was 86.5% (inactive).
The same measure, in the same setting: the value for `COc1cccc(/C=C2\COc3ccc(-c4ccccc4)cc3C2=O)c1` was 65.2% (inactive).
On the same count and under the same terms, for `c1ccc(-c2nn(-c3ccccc3)[n+](-c3ccccc3-c3ccccc3)n2)cc1` the value was 22.3% (inactive); for `CCOC(=O)c1c(C)nc2c(c1N)C(=O)C(=O)N2Cc1ccc(C(F)(F)F)cc1`, 69.3% (inactive); for `COc1cc2nc(-c3ccc(C(F)(F)F)cc3)cc(OCCN3CCC(O)CC3)c2cc1OC`, 88.3% (inactive).
Turning to `NC(=O)c1cccc(-n2ccc3cc(NC(=O)Nc4cc(C(F)(F)F)cc(C(F)(F)F)c4)ccc32)n1`, the growth was 44% (inactive).
Same read-out and setting: for `CN1CCN(CC#CCNC(=O)[C@]23CCC(C)(C)C[C@H]2C2=CC[C@@H]4[C@@]5(C)Cc6c([nH]c7ccccc67)C(C)(C)[C@@H]5CC[C@@]4(C)[C@]2(C)CC3)CC1` the value was 77.8% (inactive); for `COc1nccnn1`, 101% (inactive).
Still for that read-out and setting: the value for `Cc1ccc(S(=O)(=O)Nc2ccc(Cl)cc2)cc1` was 89.7% (inactive); that for `COc1cc2c(cc1[N+](=O)[O-])-c1ccc([N+](=O)[O-])cc1/C2=N\O` was 79.6% (inactive); that for `O=C(Nc1nc2ccc(C(=O)N3CCN(c4ccc(Cl)c(Cl)c4)CC3)cc2s1)c1ccc(NCCc2ccccc2)c([N+](=O)[O-])c1` was 87.3% (inactive).
For `Cc1c(C2=CCCCC2)c2ccccn2c1C(=O)c1cccc(S(=O)(=O)N2CCOCC2)c1`, the growth is 52.2% (inactive).
The same measure, in the same setting: the value for `CC(C)CN(C(=O)c1ccc(Cl)cc1)c1c(N)n(CC(C)C)c(=O)[nH]c1=O` was 107% (inactive).
Consider `O=C1Nc2ccccc2/C1=C\c1cccc(/C=C2/C(=O)Nc3ccccc32)n1`, for which the growth was 11.6% (inactive).
Still for that read-out and setting: the value for `NC(=O)c1ccc[n+](CC(=O)N2CCN(c3cc4c(cc3F)c(=O)c(C(=O)O)cn4C3CC3)CC2)c1` was 74.8% (inactive).
Same read-out and setting: the value for `CCN(CCNc1cc(OC)cc2cccnc12)CCc1ccccc1` was 19.1% (inactive); that for `COc1ccccc1N1CCN(C(=O)c2ccc3nc(NC(=O)c4ccc(NCCc5ccccc5)c([N+](=O)[O-])c4)sc3c2)CC1` was 2.92% (active); that for `COc1ccc(/C(=C\c2ccccc2)C(=O)O)cc1OC` was 103% (inactive).
The same measure, in the same setting: for `NC(=S)N/N=C(/c1ccccc1)c1ccccc1N` the value was 78.5% (inactive); for `COc1ccc(/C=N/NC(=O)c2cccc3cc[nH]c23)cc1O`, 49.6% (inactive).
As for `Nc1nnc(C(=O)c2cnc3n(c2=O)CCCCC3)s1`, the growth was 111% (inactive).
Same read-out and setting: for `Nc1nnc2cc(Cl)ccc2n1` the value was 111% (inactive).
Still for that read-out and setting: the value for `CC(=O)Nc1ccc(S(=O)(=O)NC2CCCCC2)cc1` was 113% (inactive); that for `CC1=CC2(C)/C=C(C)/C=C\CC(O)/C=C3/C=CC(=C4C(=O)OC2(CC1C)C4=O)OC3` (stereo not drawn) was -40.6% (active); that for `CN1CCN(Cc2ccc(NC(=O)c3cncc(C#Cc4cnccc4C(F)(F)F)c3)cc2C(F)(F)F)CC1` was 59.2% (inactive).
For `CC[C@@]12C=CCN3CC[C@]4(c5cc(NC(=O)COc6cc(OCC(=O)Nc7cc8c(cc7OC)N(C)[C@H]7[C@@](O)(C(=O)OC)[C@H](OC(C)=O)[C@]9(CC)C=CCN%10CC[C@]87[C@@H]%109)cc7oc(-c8ccccc8)cc(=O)c67)c(OC)cc5N(C)[C@@H]4[C@](O)(C(=O)OC)[C@H]1OC(C)=O)[C@H]32`, the growth is 28.8% (inactive).
Take `Cc1n[nH]c(C)c1-c1c(C)n[nH]c1C`: the growth is -17.5% (active).
On to `CC(N)C(=O)NNc1n[nH]c(=S)n1N` (stereo not drawn), for which the growth was 105% (inactive).
Same read-out and setting: the value for `Cc1ccc(-c2csc(/N=C3\C(=O)Nc4ccccc43)n2)cc1` was 36% (inactive).
